# About 1,600 (0.44%) of roughly 360,000 compounds were called active.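 The calls were made as follows: active = inhibition above the screen-wide average plus 3 SD (cut at about 13% in these data); inactive = the rest.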 The sample as a whole holds a higher share of actives than the screen did.
# Biological target: Galanin receptor type 3 (Homo sapiens) (UniProt O60755)
# Assay: GalR3 antagonists in HEK293 cells, primary screen, cell-based, fluorescence readout (AID 651719);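 also: forskolin and galanin both at EC90 stimulate the cells; cAMP rise reported by CNG channel membrane potential dye signal; 0% = forskolin plus galanin with DMSO and 100% = forskolin alone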
# Details: HEK293 GalR3-CNG cAMP membrane potential fluorescence; at 3 µM; stronger effect = higher value; galR3 body fused to GalR1 C-terminus
# Chain of Galanin receptor type 3 (Homo sapiens) (O60755 1-299 limits assumed): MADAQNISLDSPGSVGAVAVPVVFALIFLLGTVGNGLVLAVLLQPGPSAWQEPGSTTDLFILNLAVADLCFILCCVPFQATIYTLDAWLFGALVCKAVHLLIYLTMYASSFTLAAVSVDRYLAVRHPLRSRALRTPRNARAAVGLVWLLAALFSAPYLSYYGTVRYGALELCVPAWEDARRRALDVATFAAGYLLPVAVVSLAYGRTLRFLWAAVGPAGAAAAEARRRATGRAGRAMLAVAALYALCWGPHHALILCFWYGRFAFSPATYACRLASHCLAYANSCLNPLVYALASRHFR
row,Structure (SMILES),inhibition
1,COc1cccc(OCc2cc(C(=O)N3CCN(C(=O)c4ccco4)CC3)no2)c1,-10.3% (inactive)
2,CC(C)[C@H]1COCCS(=O)(=O)N1Cc1ccccc1-c1cccc2c1sc1ccccc12,-3.29% (inactive)
3,CSc1nccc(NC(=O)c2ccc(C(C)(C)C)cc2)n1,104% (active)
4,N#Cc1cccc(C(=O)NCC2CCN(C(=O)C(=O)c3cc4ccccc4o3)CC2)c1,-3.55% (inactive)
5,c1coc(CNc2ncnc3ccccc23)c1,82.2% (active)
6,CCOc1ccc(Br)cc1S(=O)(=O)N1CCC(C(=O)O)CC1,-0.52% (inactive)
7,CC(=O)c1ccc(S(=O)(=O)NCC2CCN(C(=O)C(=O)c3cccs3)CC2)cc1,-4.03% (inactive)
8,COc1ccc(N(C(=O)CNC(=O)c2ccco2)C(C(=O)NCC2CCCO2)c2ccccc2)cc1Cl (configuration not stated),17.1% (active)
9,COc1ccccc1-c1ccc([C@@H]2C[C@H]3[C@H](CON3C)CN2S(=O)(=O)c2cc(Cl)cc(Cl)c2)cc1,-6.77% (inactive)
10,CN(C)S(=O)(=O)c1ccc(C(=O)NCC(C)(C)N2CCOCC2)cc1,-0.16% (inactive)
11,Cc1cc(OC(=O)NCCc2ccc(F)cc2)ccc1F,-6.58% (inactive)
12,Cc1ccc(N)cc1CN1CCN(c2ncc(Cc3ccccc3)cn2)CC1,3.95% (inactive)
13,Cc1nc(NC(=O)C(C)(C)C)sc1[N+](=O)[O-],-6.84% (inactive)
14,CCOC(=O)/C=C/c1ccccc1O,-6.85% (inactive)
15,COC(=O)[C@]12C[C@H](CC(=O)NCc3ccc(OC)c(OC)c3)C(=O)N(Cc3ccccc3)C1=C[C@H](C(C)C)O[C@@H]2C1CC1,3.98% (inactive)
16,Cc1c(C(=O)NCCCc2ccccc2)cccc1[N+](=O)[O-],-5.51% (inactive)
17,COC(=O)[C@]1(Cc2ccccc2)NC=C(C(=O)c2ccccc2)[C@@H]1c1cccc(OC)c1,-6.78% (inactive)
18,COC(=O)[C@]12C[C@H](CC(=O)NCc3cccc(C(F)(F)F)c3)C(=O)N(Cc3ccc4c(c3)OCO4)C1=C[C@H](COCc1ccccc1)O[C@@H]2C,-4.92% (inactive)
19,CC(CCc1ccccc1)NCC(O)c1cccc([N+](=O)[O-])c1 (configuration not stated),26.9% (active)
20,CCCN1Cc2cccc(C(=O)Nc3ccc(S(=O)(=O)N4CCCCCC4)cc3)c2C1=O,-8.35% (inactive)
21,COC(=O)C1=C(C)N(Cc2ccccc2C(F)(F)F)C(=NCC2CC2)NC1c1cccc(Cl)c1 (configuration not stated),-5.91% (inactive)
22,Nc1nc2c(ncn2[C@@H]2O[C@H](C(=O)N[C@@H](Cc3ccccc3)C(=O)NCc3ccccc3)[C@@H](O)[C@H]2O)c(=O)[nH]1,-5.49% (inactive)

row,Structure (SMILES),inhibition
1,O=C(Nc1ccccc1C(=O)N1CCOCC1)c1ccc(CSc2ccccc2)cc1,-0.11% (inactive)
2,C=CCN=C1NC(c2cccc(C(F)(F)F)c2)C(C(=O)OC)=C(C)N1C (configuration not stated),-7.24% (inactive)
3,O=c1[nH]c(-c2ccccc2)cn1C1CCN(Cc2ccc(-c3nc4ccc(F)cc4nc3-c3ccccc3)cc2)CC1,-7.59% (inactive)
4,CC[C@H](NC(=O)[C@H](Cc1ccccc1)NC(=O)[C@H]1O[C@@H](n2cnc3c(=O)[nH]c(N)nc32)[C@H](O)[C@@H]1O)c1ccccc1,-6.3% (inactive)
5,O=C(NCc1ccccc1)[C@H]1CCCN1C(=O)[C@H]1CCCN1C(=O)c1cc(F)cc(F)c1,-0.96% (inactive)
6,Nc1[nH]c(C(=O)c2ccc(Br)cc2)c(-c2ccc3c(c2)OCO3)c1C(=O)NCCc1c[nH]c2ccccc12,-6.84% (inactive)
7,O=S1(=O)c2ccc(Br)cc2-n2nncc2CN1Cc1cccc(Cl)c1,-7.46% (inactive)
8,COc1ccc(NC(=O)CSc2nc(N)c(-c3ccccc3)c(=O)[nH]2)cc1,1.59% (inactive)
9,Cc1ccc(S(=O)(=O)N2CCN(C(=O)COC(=O)c3c(C)noc3C)CC2)c(C)c1,-3.17% (inactive)
10,COc1ccc(OC)c(C(=O)NC2CCCc3c2cnn3-c2cc(C)cc(C)c2)c1 (configuration not stated),-8.72% (inactive)
11,Cn1cnc([N+](=O)[O-])c1Sc1ccccc1,-2.26% (inactive)
12,CCCn1nc(C(=O)Nc2ccc3nc(C)sc3c2)c2ccccc2c1=O,-5.64% (inactive)
13,CN(Cc1cccnc1)C(=O)c1cc(COc2ccc3ncccc3c2)on1,91.7% (active)
14,Cc1occc(=O)c1OCc1ccc(F)cc1,5.85% (inactive)
15,C[C@H](O)[C@@H]1C(=O)N2CCc3c([nH]c4c(-c5ccc6c(c5)OCO6)cccc34)[C@@H]2C[C@@H]1N(C)C(=O)c1ccco1,-7.36% (inactive)
16,COC(=O)C1=C(C)N(Cc2cccc(C(F)(F)F)c2)C(=NCc2ccccc2)NC1c1ccccc1C(F)(F)F (configuration not stated),-3.46% (inactive)
17,CCCOc1ccc(Cc2c(O)nc(SC)[nH]c2=O)cc1C,-4.3% (inactive)
18,CC(C)CNc1cccc2c1S(=O)(=O)N[C@H](CC(C)C)CO2,-4.83% (inactive)
19,COc1ccc(NS(=O)(=O)c2cc(NC(=O)c3ccc(S(=O)(=O)N(C)C)cc3)ccc2N2CCOCC2)cc1,-5.13% (inactive)
20,O=C(Cc1ncc(C(F)(F)F)cc1Cl)Nc1cccc(Br)c1,2.24% (inactive)
21,CCOC(=O)Cn1c2c(n(-c3ccc(F)cc3)c1=O)C=C(c1ccccc1)[C@@H](C)C(C(=O)N(C)C1CCCCC1)=C2,-7.9% (inactive)
22,CCOC(=O)CN1C(=O)C(=O)c2cc(C)ccc21,-3.3% (inactive)

row,Structure (SMILES),inhibition
1,Nc1nonc1-n1nnc(C(=O)N/N=C/c2cc(Br)ccc2O)c1CSC1=NCCS1,76.9% (active)
2,Cn1cnc([N+](=O)[O-])c1Nc1ccccc1O,13.4% (active)
3,COc1ccc(CC(=O)Nc2ccccc2NC(=O)c2ccco2)cc1OC,-2.83% (inactive)
4,O=C(NCCSCc1ccccc1)c1ccc(Cl)c(S(=O)(=O)N2CCOCC2)c1,-7.04% (inactive)
5,CCOC(=O)c1c(NC(=O)CSc2nccc(=O)[nH]2)sc(C)c1C,14.3% (active)
6,C[C@@H](CN1C2=NC[C@@H](Cc3ccccc3)N2C[C@H]1Cc1ccc(O)cc1)NC(=O)CCC1CCCCC1,-7.8% (inactive)
7,Cc1c(C=O)c2ccccc2n1CC(=O)O,12.7% (active)
8,CCOc1cc(C(=O)N2CCc3cc(OC)c(OC)cc3C2)ccc1OC(F)F,31.5% (active)
9,COCCN1Cc2cccc(C(=O)Nc3ccccc3OC)c2C1=O,41.5% (active)
10,O=C(CSc1nnc(-c2ccco2)n1CC1CCCO1)c1ccccc1 (configuration not stated),-2.73% (inactive)
11,COc1ccc(NS(=O)(=O)c2ccc(NC(=O)c3ccc(N(C)S(C)(=O)=O)cc3)cc2)cc1,82.7% (active)
12,CCCOc1ccc(Cn2c(O)cc(=O)[nH]c2=O)cc1,4.51% (inactive)
13,COc1cc(C(=O)Nn2c(CC(C)C)nc3ccccc3c2=O)cc(OC)c1OC,-0.49% (inactive)
14,Nc1ncnc2c1ncn2[C@@H]1O[C@H](C(=O)N[C@@H](CCc2ccccc2)C(=O)NCC(=O)N2CCOCC2)[C@@H](O)[C@H]1O,-4.93% (inactive)
15,COc1ccc(-c2cc(C(F)(F)F)nc(S(C)(=O)=O)n2)cc1OC,20.7% (active)
16,COCCNc1nc(N)c([N+](=O)[O-])c(N2CCCCCC2)n1,-10.6% (inactive)
17,COC(=O)[C@]12C[C@H](CC(=O)NCCc3ccccc3OC)C(=O)N(Cc3ccccc3)C1=C[C@H](C(C)C)O[C@@H]2C1CC1,-6.79% (inactive)
18,Cc1ccc(S(=O)(=O)N2CCCCC2)cc1NC(=O)[C@@H]1CCCN1C(=O)c1cccs1,-1.7% (inactive)
19,COc1ccc(C2C(C#N)=C(N)Oc3n[nH]c(C)c32)cc1CN1CCN(c2ccc(F)cc2)CC1 (configuration not stated),-5.67% (inactive)
20,CCCCCCCCN1C(=O)[C@@H](CC(=O)NCc2ccc(C)o2)C[C@@]2(C(=O)OC)C1=C[C@H](C(C)(C)C)O[C@@H]2C,-4.99% (inactive)
21,O=C(CC1C(=O)NCCN1CC(c1ccccc1)c1ccccc1)NCC1CCOCC1 (configuration not stated),-1.82% (inactive)
22,Cc1ccc(NC(=O)N2c3ccccc3SC2c2ccco2)c(C)c1 (configuration not stated),-5.21% (inactive)

row,Structure (SMILES),inhibition
1,N#Cc1c(N)nc2c3c(sc(=N)c2c1N)NC(=O)CC3c1ccccc1Cl (configuration not stated),62.4% (active)
2,CCN(CC(=O)Nc1cc(Cl)ccc1C)C(=O)CSCc1ccccc1,-6.08% (inactive)
3,CN(C)C(=O)N1CCN(C(=O)[C@@H](Cc2ccccc2)NC(=O)[C@H]2O[C@@H](n3ccc(N)nc3=O)[C@H](O)[C@@H]2O)CC1,-7.47% (inactive)
4,COC(=O)CNC(=O)c1ccccc1[N+](=O)[O-],-2.07% (inactive)
5,O=C(NCc1ccccc1)[C@@H]1CCCN1C(=O)[C@H]1CCCN1C(=O)c1cccc(Cl)c1,-6.19% (inactive)
6,Nc1ncnc2c1ncn2C1OC(CO)CC1O (configuration not stated),53.3% (active)
7,O=C(CC1C(=O)NCCN1CC(c1ccccc1)c1ccccc1)NCCc1cn[nH]c1 (configuration not stated),13.4% (active)
8,COCCNC(=S)N(C)[C@H]1C[C@H]2c3[nH]c4ccccc4c3CCN2C[C@H]1[C@H](C)O,-3.71% (inactive)
9,O=C(CC(O)(C(F)(F)F)C(F)(F)F)Nc1ccc(Cl)c(Cl)c1,58.6% (active)
10,CN(Cc1cnccn1)C(=O)c1cc(COc2cccc(C(F)(F)F)c2)on1,-2.96% (inactive)
11,COC(=O)[C@]12C[C@H](CC(=O)NCCCCc3ccccc3)C(=O)N(Cc3ccc4c(c3)OCO4)C1=C[C@H](C(C)(C)C)O[C@@H]2C,-7.85% (inactive)
12,Cc1c(Cl)cccc1NC(=O)CSc1ccc(-c2cccnc2)nn1,14.3% (active)
13,O=C(CC(c1ccccc1)c1ccccc1)NCC(O)c1ccc([N+](=O)[O-])cc1 (configuration not stated),-3.68% (inactive)
14,Nc1ccn([C@@H]2O[C@H](C(=O)N[C@H]3CCCCNC3=O)[C@@H](O)[C@H]2O)c(=O)n1,-3.96% (inactive)
15,COC(=O)c1ccc(CN2C(=O)[C@]3(OCCC=C[C@H]3C)c3c(Br)cccc32)cc1,-6.8% (inactive)
16,COC(=O)C(C(=O)OC)c1ccccc1NS(=O)(=O)c1cccc2ccccc12,-6.36% (inactive)
17,COc1ccc(CCNc2nc(C)cc(C)n2)cc1OC,-8.92% (inactive)
18,CCOC(=O)c1c(NC(=O)CSc2nnc(Cc3csc(N)n3)n2C)sc(C)c1C,-6.84% (inactive)
19,COC(=O)C1=C(C)NC(=S)NC1c1ccc(OC)cc1 (configuration not stated),-6.49% (inactive)
20,C=CCN1C(=O)N(Cc2ccccc2)c2ccccc2S1(=O)=O,-6.64% (inactive)
21,CC(=O)C1=C(C)N(Cc2ccc(Cl)cc2)C(=S)NC1c1ccc(F)cc1 (configuration not stated),-2.41% (inactive)

# Reference: PubChem BioAssay AID651719 (The Scripps Research Institute Molecular Screening Center, 2012)
